# PubChem BioAssay
# Several values for one entry are separate records, joined by “and”; a condition that tells them apart may be missing. Identical values can stand only once. Activity calls are given as the source filed them. Cut-off read from the data, not from the text of the source, unless noted: active = inhibition above about 80%; inactive = the rest.
# How the values were obtained:
# [1] = LFS_MB_P medulloblastoma growth inhibition, cell-based, chromothripsis tumors, cisplatin or BGB combos (AID 1671449); conditions: LFS_MB_P medulloblastoma cells;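 note: cells exposed for 96 hours; 0% = vehicle DMSO and 100% = killing by high DMSO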
# [2] = HDN33 neuroblastoma growth inhibition, cell-based, chromothripsis tumors, cisplatin or BGB combos (AID 1671450); conditions: HDN33 neuroblastoma cells, stronger effect = higher value;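 note: cells exposed to compound for four days; 0% = vehicle DMSO and 100% = cell killing by high DMSO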
# [3] = ICB984 medulloblastoma cell growth inhibition, synergistic combos for chromothripsis tumors, cisplatin or BGB combos (AID 1671451; call rule not given here;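 note: cells exposed for 96 hours before readout; 0% = vehicle DMSO and 100% = killing by high DMSO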); conditions: ICB984 medulloblastoma cells, drug combinations, stronger effect = higher value
# [4] = LFS_MB_1R medulloblastoma cell growth inhibition, synergistic combos for chromothripsis tumors, cisplatin or BGB combos (AID 1671452); conditions: LFS_MB_1R medulloblastoma cells, stronger effect = higher value;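 note: cells exposed for 96 hours before readout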
# [5] = HTB85 osteosarcoma cell growth inhibition, synergistic combos for chromothripsis tumors, BGB or cisplatin IC20 combos (AID 1671453); conditions: HTB85 osteosarcoma cells, drug combinations, stronger effect = higher value;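 note: cells exposed for 96 hours before readout; 0% = vehicle DMSO and 100% = high DMSO killing control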
# [6] = CRL2098 osteosarcoma cell growth inhibition, synergistic combos for chromothripsis tumors, BGB or cisplatin IC20 combos (AID 1671454); conditions: CRL2098 osteosarcoma cells, drug combinations, stronger effect = higher value;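 note: cells exposed for 96 h before readout; 0% = vehicle DMSO and 100% = killing by high DMSO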
# [7] = HD-MB03 medulloblastoma cell growth inhibition, synergistic combos for chromothripsis tumors, BGB or cisplatin IC20 combos (AID 1671455; in the data active = inhibition above about 83%;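 note: 0% = vehicle DMSO and 100% = high DMSO as cytotoxic control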); conditions: HD-MB03 medulloblastoma cells, stronger effect = higher value
# [8] = UWB1.289 ovarian carcinoma cell growth inhibition, synergistic combos for chromothripsis tumors, BGB or cisplatin combos (AID 1671456); conditions: UWB1.289 ovarian carcinoma cells, stronger effect = higher value;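 note: cells exposed to compound for four days; 0% = vehicle DMSO and 100% = killing by high DMSO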
# [9] = LFS_MB_2R medulloblastoma cell growth inhibition, synergistic combos for chromothripsis tumors, cisplatin combos (AID 1671457); conditions: LFS_MB_2R medulloblastoma cells, stronger effect = higher value;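 note: cells exposed to compound for four days before readout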
# [10] = MDA-MB-436 breast carcinoma cell growth inhibition, synergistic combos for chromothripsis tumors, BGB or cisplatin combos (AID 1671458; call rule not given here;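 note: cells exposed for 96 hours; 0% = vehicle DMSO and 100% = killing by high DMSO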); conditions: MDA-MB-436 breast carcinoma growth inhibition, drug combinations, stronger effect = higher value
# [11] = UWB1.289_BRCA1 ovarian cancer growth, cell-based, BGB or cisplatin combinations (AID 1671459); conditions: UWB1.289 BRCA1 ovarian carcinoma, drug combinations, stronger effect = higher value
# [12] = human astrocyte viability loss, single and combined drugs, cytotoxicity control for chromothriptic childhood tumor combination screen, cell-based, BGB or cisplatin IC20 combos (AID 1671460); conditions: Human astrocytes, drug combinations, stronger effect = higher value;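 note: cells exposed to compounds for 96 hours before viability readout; 0% = vehicle and 100% = killing control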
# [13] = growth inhibition of BT084 medulloblastoma cells, cell-based, ICGC_MB145, cisplatin and BGB IC40 combos (AID 1671461); conditions: drug combinations, stronger effect = higher value;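 note: cells exposed to drugs for 96 hours; 0% = vehicle DMSO and 100% = high DMSO full killing control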
# [14] = growth inhibition of RCMB18 medulloblastoma cells, cell-based, cisplatin and BGB IC40 combos (AID 1671462); conditions: stronger effect = higher value;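 note: cells exposed to compound for four days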
# [15] = growth inhibition of CRL1545 osteosarcoma cells, cell-based, cisplatin and BGB IC20 combos (AID 1671464); conditions: stronger effect = higher value;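 note: cells exposed to compound for 96 hours before readout; 0% = vehicle DMSO and 100% = high DMSO killing control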
# [16] = at 0.5 µM, stronger effect = higher value
# [17] = measured here: combination with BGB IC20, at 0.005 µM
# [18] = measured here: combination with BGB IC40, at 0.005 µM
# [19] = measured here: combination with BGB IC40, at 0.05 µM
# [20] = measured here: combination with cisplatin, at 0.5 µM, stronger effect = higher value
# [21] = measured here: combination with cisplatin, at 5 µM, stronger effect = higher value
# [22] = measured here: with BGB IC20 combination, at 0.5 µM
# [23] = measured here: with cisplatin IC20 combination, at 0.5 µM
# [24] = measured here: 5 uM single agent, at 5 µM
# [25] = measured here: combination with cisplatin, at 0.5 µM
# [26] = measured here: combination with cisplatin, at 5 µM
# [27] = measured here: with BGB IC20, at 0.5 µM
# [28] = measured here: with BGB IC20, at 5 µM
# [29] = measured here: with cisplatin IC20, at 0.5 µM
# [30] = measured here: with cisplatin IC20, at 5 µM
# [31] = measured here: combination with BGB at IC20, at 0.5 µM
# [32] = measured here: combination with cisplatin at IC20, at 0.5 µM
# [33] = measured here: combo with BGB at IC20, at 0.5 µM
# [34] = measured here: combo with cisplatin at IC20, at 0.5 µM
# [35] = measured here: inhibition with BGB combination, at 0.05 µM
# [36] = measured here: inhibition with cisplatin combination, at 0.05 µM
# [37] = measured here: BGB combination, at 0.5 µM
# [38] = measured here: BGB combination, at 5 µM
# [39] = measured here: cisplatin combination, at 0.5 µM
# [40] = measured here: cisplatin combination, at 5 µM
# [41] = BGB combination, concentration series, at 5 µM
# [42] = cisplatin combination, concentration series, at 5 µM
# [43] = measured here: combo with BGB IC20, at 0.5 µM
# [44] = measured here: combo with cisplatin IC20, at 0.5 µM
# [45] = cisplatin combination, at 0.5 µM
# [46] = measured here: BGB IC40 combination 0.05 uM, at 0.05 µM
# [47] = measured here: BGB IC40 combination, at 0.05 µM
smiles,measurement,setting,value
CCCCCCCCCC(=O)N[C@@H](Cc1c[nH]c2ccccc12)C(=O)N[C@@H](CC(N)=O)C(=O)N[C@@H](CC(=O)O)C(=O)NC1C(=O)NCC(=O)N[C@@H](CCCN)C(=O)N[C@@H](CC(=O)O)C(=O)N[C@H](C)C(=O)N[C@@H](CC(=O)O)C(=O)NCC(=O)N[C@H](CO)C(=O)N[C@@H](C(C)CC(=O)O)C(=O)N[C@@H](CC(=O)c2ccccc2N)C(=O)OC1C (stereo partly specified),inhibition,[1]; [16],-27.6% (inactive) and -32.6% (inactive)
same,inhibition,[1]; [17],1.22% and 8.36%
same,inhibition,[1]; [18],-33.3% and -6.15%
same,inhibition,[1]; [19],-27.1% and -21.6%
same,inhibition,[1]; [20],-42.5% and -64.3%
same,inhibition,[1]; [21],-23.7% and -0.57%
same,inhibition,"[2]; BGB combo, at 5 µM",-9.1% and -17.9%
same,inhibition,[2]; at 0.5 µM,-7.65% (inactive) and -14% (inactive)
same,inhibition,"[2]; cisplatin combo, at 5 µM",17.9% and -21%
same,inhibition,[2]; [22],-19% and -14.2%
same,inhibition,[2]; [23],5.61% and -17.4%
same,inhibition,"[2]; single agent, at 5 µM",5.14% and 4.37%
same,inhibition,"[3]; BGB IC20 combo, at 0.005 µM",-14.8% and 0.272%
same,inhibition,"[3]; BGB IC40 combo, at 0.005 µM",-10.2% and -12.9%
same,inhibition,"[3]; BGB IC40 combo, at 0.05 µM",-9.03% and -26.8%
same,inhibition,[3]; at 0.5 µM,-38.5% (inactive) and -18.4% (inactive)
same,inhibition,"[3]; cisplatin combo, at 0.05 µM",-12.1% and -31.4%
same,inhibition,"[3]; cisplatin combo, at 0.5 µM",-42.4% and -16.6%
same,inhibition,"[3]; cisplatin combo, at 5 µM",-27.4% and -22.6%
same,inhibition,[3]; [24],-18.7% and 2.31%
same,inhibition,[4]; at 0.5 µM,-6.57% (inactive) and -6.58% (inactive)
same,inhibition,[4]; [19],-2.79% and -15.2%
same,inhibition,[4]; [25],7.06% and -22.9%
same,inhibition,[4]; [26],-14.1% and 4.93%
same,inhibition,[5]; at 0.5 µM,-0.19% (inactive) and -22.1% (inactive)
same,inhibition,[5]; [27],1.21% and -18.4%
same,inhibition,[5]; [28],41% and -9.81%
same,inhibition,[5]; [29],-11.7% and -35.1%
same,inhibition,[5]; [30],-35% and -23.5%
same,inhibition,"[5]; single agent, at 5 µM",-14.9% and -5.13%
same,inhibition,[6]; at 0.5 µM,-34.4% (inactive) and -31.7% (inactive)
same,inhibition,[6]; [31],-39.7% and -27.2%
same,inhibition,[6]; [32],-14% and -62.4%
same,inhibition,[7]; at 0.5 µM,-9.94% (inactive) and -8.88% (inactive)
same,inhibition,[7]; [33],-6.42% and -16.2%
same,inhibition,[7]; [34],-14.7% and -5.25%
same,inhibition,[8]; at 0.5 µM,10.2% (inactive) and 12.2% (inactive)
same,inhibition,[8]; [35],-9.69% and -2.7%
same,inhibition,[8]; [36],-15.8% and -25.8%
same,inhibition,[9]; at 0.5 µM,-23.5% (inactive) and -6.81% (inactive)
same,inhibition,[9]; [25],-31.3% and -1.96%
same,inhibition,[9]; [26],-80.2% and 9.2%
same,inhibition,[10]; at 0.5 µM,-16.9% (inactive) and 1.2% (inactive)
same,inhibition,[10]; [37],-8.45% and 11.2%
same,inhibition,[10]; [38],-21.2% and 5.73%
same,inhibition,[10]; [39],-33.4% and -3.35%
same,inhibition,[10]; [40],-35% and -1.3%
same,inhibition,[11]; [41],0.446% and -9.8%
same,inhibition,[11]; at 0.5 µM,-0.18% (inactive) and -1.59% (inactive)
same,inhibition,[11]; [42],29.6% and 3.48%
same,inhibition,[12]; at 0.5 µM,-6.51% (inactive) and -21.5% (inactive)
same,inhibition,[12]; [43],-8.41% and -24.6%
same,inhibition,[12]; [44],-7.76% and -27.2%
same,inhibition,[13]; at 0.5 µM,-50.8% (inactive) and -0.72% (inactive)
same,inhibition,[13]; [45],-32.6% and -11.3%
same,inhibition,"[13]; cisplatin combination, at 5 µM",-30.3% and -7.6%
same,inhibition,[13]; [46],-7.72% and 14.6%
same,inhibition,"[13]; single agent, at 5 µM",-22.5% and -17.6%
same,inhibition,[14]; at 0.5 µM,-14.5% (inactive) and -23% (inactive)
same,inhibition,"[14]; cisplatin combo, at 5 µM",-29.9% and -45.9%
same,inhibition,[14]; [47],-12.3% and 4.76%
same,inhibition,[14]; [25],-0.362% and -63.9%
same,inhibition,"[14]; single agent, at 5 µM",-26.6% and -8.51%
same,inhibition,[15]; at 0.5 µM,12.4% (inactive) and 0.47% (inactive)
same,inhibition,[15]; [22],12.1% and 6.43%
same,inhibition,[15]; [23],10.6% and -4.18%
same,inhibition,"[15]; single agent, at 0.05 µM",-15.3% and 8.61%
same,inhibition,"[15]; single agent, at 5 µM",20.8% and -15.6%
Cc1c(Br)cc(NCC(=O)N/N=C/c2cc([N+](=O)[O-])ccc2O)cc1Br,inhibition,[1]; [16],4.38% (inactive)
same,inhibition,[1]; [17],-17.6%
same,inhibition,[1]; [18],-32.2%
same,inhibition,[1]; [19],-25.9%
same,inhibition,[1]; [20],-13.3%
same,inhibition,[1]; [21],49.2%
same,inhibition,"[2]; BGB combo, at 5 µM",40.5%
same,inhibition,[2]; at 0.5 µM,-0.34% (inactive)
same,inhibition,"[2]; cisplatin combo, at 5 µM",36.1%
same,inhibition,[2]; [22],-9.6%
same,inhibition,[2]; [23],14.3%
same,inhibition,"[2]; single agent, at 5 µM",47.8%
same,inhibition,"[3]; BGB IC20 combo, at 0.005 µM",-14%
same,inhibition,"[3]; BGB IC40 combo, at 0.005 µM",-19.6%
same,inhibition,"[3]; BGB IC40 combo, at 0.05 µM",-0.825%
same,inhibition,[3]; at 0.5 µM,-30.2% (inactive)
same,inhibition,"[3]; cisplatin combo, at 0.05 µM",-3.64%
same,inhibition,"[3]; cisplatin combo, at 0.5 µM",-27.9%
same,inhibition,"[3]; cisplatin combo, at 5 µM",-29.5%
same,inhibition,[3]; [24],-33%
same,inhibition,[4]; at 0.5 µM,-22.2% (inactive)
same,inhibition,[4]; [19],-11.7%
same,inhibition,[4]; [25],-16.8%
same,inhibition,[4]; [26],13.4%
same,inhibition,[5]; at 0.5 µM,-6.09% (inactive)
same,inhibition,[5]; [27],-1.02%
same,inhibition,[5]; [28],19.1%
same,inhibition,[5]; [29],-24.4%
same,inhibition,[5]; [30],5.29%
same,inhibition,"[5]; single agent, at 5 µM",37.4%
same,inhibition,[6]; at 0.5 µM,-42.4% (inactive)
same,inhibition,[6]; [31],-43.9%
same,inhibition,[6]; [32],-25%
same,inhibition,[7]; at 0.5 µM,-7.25% (inactive)
same,inhibition,[7]; [33],1.43%
same,inhibition,[7]; [34],-13.4%
same,inhibition,[8]; at 0.5 µM,5% (inactive)
same,inhibition,[8]; [35],-18.4%
same,inhibition,[8]; [36],-10.8%
same,inhibition,[9]; at 0.5 µM,-13% (inactive)
same,inhibition,[9]; [25],-18.6%
same,inhibition,[9]; [26],-37.8%
same,inhibition,[10]; at 0.5 µM,-18.5% (inactive)
same,inhibition,[10]; [37],-10.2%
same,inhibition,[10]; [38],25.8%
same,inhibition,[10]; [39],-39%
same,inhibition,[10]; [40],38.4%
same,inhibition,[11]; [41],59.1%
same,inhibition,[11]; at 0.5 µM,2.01% (inactive)
same,inhibition,[11]; [42],60.8%
same,inhibition,[12]; at 0.5 µM,9.92% (inactive)
same,inhibition,[12]; [43],11.5%
same,inhibition,[12]; [44],17.7%
same,inhibition,[13]; at 0.5 µM,-9.67% (inactive)
same,inhibition,[13]; [45],-1.86%
same,inhibition,"[13]; cisplatin combination, at 5 µM",27.3%
same,inhibition,[13]; [46],-3.3%
same,inhibition,"[13]; single agent, at 5 µM",6.62%
same,inhibition,[14]; at 0.5 µM,-19% (inactive)
same,inhibition,"[14]; cisplatin combo, at 5 µM",25.8%
same,inhibition,[14]; [47],-28.4%
same,inhibition,[14]; [25],22%
same,inhibition,"[14]; single agent, at 5 µM",8.19%
same,inhibition,[15]; at 0.5 µM,-4.87% (inactive)
same,inhibition,[15]; [22],-10.5%
same,inhibition,[15]; [23],-4.39%
same,inhibition,"[15]; single agent, at 0.05 µM",-22.9%
same,inhibition,"[15]; single agent, at 5 µM",44.6%
